About 83,000 compounds went through this panel and 20% of them were active in at least one assay; those are over-represented in the sample as a whole.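 Each cell line was grown in a 96-well plate and treated with one concentration of compound for 48 hours. Values below 10 were considered active.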 Values without a mark were called inactive. The source made the active and inactive calls.

The assay relates to HL-60(TB) leukemia. The assay can be described thus: NCI-60 one-dose screen, 48 h (100 = growth as untreated, 0 = no growth, -100 = all killed). Conditions: 10 µM unless noted.
Take `CCCCCc1ccnc(CC(=O)c2ccc(OC)cc2)c1`: the growth was 110%.

Consider `COC(=O)/C=C/c1cc(OC(C)=O)c2c(c1)C(C(=O)OC)C(c1ccc(OC(C)=O)c(OC(C)=O)c1)O2` (stereo not given), for which the growth was -35% (active).

Consider `CCN1C(=O)N(CC)C2C1NN=c1s/c(=C\c3cc4ccccc4[nH]3)c(=O)n12` (stereo not given), for which the growth is -62% (active).

For `Cc1ccnc(Nc2ccc([N+](=O)[O-])c(NCCN3CCOCC3)n2)c1`, the growth was -14.9% (active).

For the compound `CC/C(=C(\c1ccc(O)cc1)c1ccc(OCCN(C)CCN(C)C(=O)CCCCC(=O)c2c(C)[nH]c(/C=C3\N=C(c4ccc[nH]4)C=C3OC)c2C)cc1)c1ccccc1`, the growth is 103%.

Regarding `CC[C@H](CC[C@@H](C)[C@H]1CC[C@H]2[C@@H]3/C(=C/c4cccnc4)C(=O)C4=CC(=O)CC[C@]4(C)[C@H]3CC[C@]12C)C(C)C`, the growth is 64.6%.

Take `CCCCCCCC(=O)SCC/C=C/[C@@H]1CC(=O)NCc2nc(co2)C2=N[C@@](C)(CS2)C(=O)N[C@@H](C(C)C)C(=O)O1`: the growth was 8.71% (active).

Take `CC(C)(C)c1ccc(S(=O)(=O)N[C@H]2CC[C@H]3[C@@H]4CCc5cc(O)c([N+](=O)[O-])cc5[C@H]4CC[C@]23C)cc1`: the growth is 60.7%.

As to `O=[N+]([O-])c1cc(-c2ccccc2)c(O)c([N+](=O)[O-])c1`, the growth is 57.1%.

Consider `O=C(CCCCN1CCOCC1)Nc1ccc(Cn2nnc3c2C(=O)c2nnn(Cc4ccc(NC(=O)CCCCN5CCOCC5)cc4)c2C3=O)cc1`, for which the growth is -28.4% (active).

`O=C(COc1cccc(/C=C2\COc3ccccc3C2=O)c1)Nc1nccs1`: the growth was -58.4% (active).

With `CCCn1c(=S)sc2c1nc(C)n1c(Nc3ccccc3)nnc21`, the growth is 45.3%.

As for `Cn1cc(-c2nnc(-c3ccccc3)s2)c2cc(Br)cnc21`, the growth was 103%.

For the compound `Clc1ccc(Cn2cc(-c3nc4ccc(Br)nc4n3Cc3ccc(Cl)cc3)c3cccnc32)cc1`, the growth was 94.1%.

As to `Cc1c(Br)cccc1NC(=O)c1sc2nc3c(cc2c1N)CN(Cc1ccccc1)CC3`, the growth was -30.5% (active).

On to `Nc1ccc(Cl)c(S(=O)(=O)O)c1`, for which the growth was 90.5%.

With `C=C(C)[C@@H]1CC[C@]2(C)[C@H](C(=O)C=C3[C@@H]4C[C@](C)(C(=O)N5CCN(C)CC5)CC[C@]4(C)CC[C@]32C)[C@@]1(C)CCC#N`, the growth was -22% [100 µM] (active).

Turning to `COc1nc2ccc(C)cc2cc1-c1nc2c(cnn2-c2ccccc2)c(=O)[nH]1`, the growth is 50.1%.

Take `O=C(Nc1cccc(Br)c1)Oc1ccc(Cl)c2cccnc12`: the growth is 3.1% [100 µM] (active).

Turning to `Nc1ccc2c(c1Br)Cc1ccccc1-2`, the growth was 56.3%.

With `Cc1ccc2c(c1)Nc1ccc(C)cc1C2(C)C`, the growth is 81%.

For the compound `CN1CCN(CCCCCN=c2cc3c(=O)n(CCCCCN4CCN(C)CC4)c(=O)c4c(NCCCCCN5CCN(C)CC5)cc5c(O)n(CCCCCN6CCN(C)CC6)c(=O)c2c5c4-3)CC1`, the growth was 51.5%.

With `[2H]C([2H])([2H])Oc1ccc(/C=C/C(=O)/C=C(/C=C/c2ccc(OC([2H])([2H])[2H])c(OC([2H])([2H])[2H])c2OC([2H])([2H])[2H])OB(F)F)c(OC([2H])([2H])[2H])c1OC([2H])([2H])[2H]`, the growth is 52.3%.

For `CSc1nc(-c2cc3ccccc3o2)cc(-c2ccc(Cl)cc2)c1C#N`, the growth is 126%.

Regarding `COC(=O)/C=C1\S/C(=N\Nc2ccc([N+](=O)[O-])cc2[N+](=O)[O-])N(C2CCCCC2)C1=O`, the growth is 8.63% (active).

As to `O=C(NCCCN1CCC(N2CCCCC2)CC1)C1=Cc2cc(Br)ccc2OC1`, the growth is 36.3%.

As for `C[C@@H]1CC[C@@]2(OC1)O[C@H]1C[C@H]3[C@@H]4CC=C5C[C@@H](O[C@@H]6O[C@H](CO)[C@@H](O[C@@H]7O[C@@H](CO)[C@H](O)[C@H]7O)[C@H](O)[C@H]6O[C@@H]6O[C@@H](C)[C@H](O)[C@@H](O)[C@H]6O)CC[C@]5(C)[C@H]4CC[C@]3(C)[C@H]1[C@@H]2C`, the growth was -84.1% (active).

With `CC1Cc2ccccc2N1NC(=O)c1ccc(Cl)c(S(N)(=O)=O)c1` (stereo not given), the growth is 92.3%.

Turning to `CCCN1C(=O)N(CCC)C2C1NC(=S)N2/N=C/C=C/c1ccccc1OC` (stereo not given), the growth was -42.1% (active).

With `CCNC(=O)Oc1ccc[nH]c1=O`, the growth is 94.1%.

Take `COC(=O)/C=C1/SC(=Nc2ccc(F)cc2)N(CCc2c[nH]c3ccc(O)cc23)C1=O`: the growth was -8.07% (active).

For `c1cc2[nH]ncc2cc1-c1nc2ccc3[nH]ncc3c2c2c1CCC2`, the growth is -4.44% (active).

With `Nc1nc(Cl)nc2c1ncn2C1O[C@H](CO)[C@@H](O)[C@@H]1F` (stereo not given in full), the growth is -34.8% (active).

In the case of `CCOC(=O)/C=C/c1ccc([N+](=O)[O-])o1`, the growth was -4.64% (active).

As to `O=C(/C=C/c1ccco1)Nc1ncc(Cc2ccc(F)cc2)s1`, the growth is -41.6% (active).

Regarding `CC(C)(CCc1ccccn1)C(=O)CCCc1ccccn1`, the growth is 103%.

With `O=C(CSc1nnc(Nc2ccccc2)s1)NCCc1ccc(F)cc1`, the growth is 110%.

Regarding `COc1cc2cc(NCc3ccncc3)nc(C)c2cc1OC`, the growth was 103%.

In the case of `CN1CCN(c2ccc(NC(=O)c3cncnc3Nc3ccc4c(ccn4Cc4cccc(F)c4)c3)cc2)CC1`, the growth is -54.3% (active).

With `Cc1ccc(S(=O)(=O)c2nc(-c3ccccc3)oc2Sc2nc3ccccc3s2)cc1`, the growth was 71.9%.
